Only a selection was taken, and hits are over-represented in it overall.
HCMV NEC inh: inhibitors of HCMV UL50-UL53 interaction, biochemical, HTRF. normalized percent inhibition. inhibition, % (concentration not given with the values). 0.15% of 190,000 active; in the data active means inhibition above about 27%, passing the limit was not always enough
Sa growth inh: S. aureus growth inhibition at 42 and 30 °C, primary screen, LtaS inhibitor project, RN4220, two temperatures; OD600, 20 h, 42 °C; active compounds read low; relative growth, % (no concentration beside the values); 0.53% of 170,000 active; AID 720641, 2013;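 active means relative growth at most 50% at the other temperature and 20+ points below 30 °C, or under 10% at both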
S aureus helic: inhibitors of S. aureus replicative helicase, primary screen, biochemical, fluorescence unwinding readout | replicative DNA helicase (DnaC/DnaB), Staphylococcus aureus | purified S. aureus helicase, fluorescence unwinding assay | inhibition, % (no concentration beside the values) | 0.05% of 120,000 active | AID 485395, 2010; in the data active means inhibition above about 25%, passing the limit was not always enough
Each line names hits and unclear results; the compound was inactive in the other large screens.

CCSc1ccc(SC#N)s1	Sa growth inh -0.4
CCc1cc2c(COC(=O)C3CC(=O)N(Cc4ccco4)C3)cc(=O)oc2cc1O (stereo unspecified)	none (no result: HCMV NEC inh, Sa growth inh)
Cc1ccccc1-n1nnnc1Sc1nnnn1-c1ccccc1	HCMV NEC inh 40
Cc1cc(=O)[nH]c(O)c1C(=O)O	HCMV NEC inh 65
CC(=O)Nc1ccc(C(=O)N(CCCN2CCCC2=O)CCC(=O)N2CCNCC2)cc1	none (no result: Sa growth inh, S aureus helic)
CCOc1ccc(NC(=S)NCCCn2ccnc2)cc1	none (no result: HCMV NEC inh)
CCOc1cc(C2C3=C(CCCC3=O)OC3=C2C(=O)CCC3)ccc1O	none (no result: Sa growth inh, S aureus helic)
CCNC(=O)N1CCc2cc(S(=O)(=O)Nc3ccc(OC)cc3OC)ccc21	none (no result: Sa growth inh, S aureus helic)
CCc1cc(-c2[nH]ncc2-c2ccc(Br)cc2)c(O)cc1O	none (no result: Sa growth inh)
Ic1ccc(OCCCCn2ccnc2)cc1	Sa growth inh 1.3
O=C(O)CCC(=O)Nc1ccc2c(c1)oc1ccccc12	HCMV NEC inh 52
Cc1cc(C)n(C)c(=O)c1C(=O)O	none (no result: HCMV NEC inh)
COc1cc(C)c(S(=O)(=O)n2ccnc2)cc1C(C)C	Sa growth inh 2.4
Cc1ccc(-n2nnnc2S(C)(=O)=O)c(C)c1	none
CCOC(=O)c1c(-c2c(Cl)cccc2Cl)noc1C	Sa growth inh 0.5 (no result: S aureus helic)
Cc1cc(Nc2ccccc2C)nc(-n2nc(C)cc2C)n1	Sa growth inh -0.2 (no result: HCMV NEC inh, S aureus helic)
Cc1[nH]n2c(=O)cc(-c3ccc(F)cc3)nc2c1-c1ccccc1	none (no result: Sa growth inh, S aureus helic)
CCN1C(=O)C(=Nc2ccc(S(=O)(=O)N3CCOCC3)cc2)c2ccccc21	none
COc1ccc(C2C3=C(CC(c4ccc(OC)c(OC)c4)CC3=O)Nc3onc(C)c32)cc1O (stereo unspecified)	none (no result: Sa growth inh, S aureus helic)
Nc1nc2c(s1)CCc1c-2cnn1-c1ccccc1	HCMV NEC inh 63
CC(Oc1ccc(F)cc1)C(=O)Nc1nc(-c2ccc(F)cc2)ns1 (stereo unspecified)	Sa growth inh 2.3 (no result: S aureus helic)
O=C(O)c1ccc2c(c1)NC(=O)C1CCCN21 (stereo unspecified)	HCMV NEC inh 79 (no result: Sa growth inh, S aureus helic)
CC1CN(Cc2csc(Nc3ccccc3)n2)CC(C)O1 (stereo unspecified)	Sa growth inh 0.7 (no result: HCMV NEC inh)
NC(=O)CSc1nc2sc3c(c2c(=O)n1-c1ccccc1)CCCCC3	none (no result: Sa growth inh, S aureus helic)
c1cc(C2OCCO2)ccc1C1OCCO1	none
CCOC(=O)c1sc(N)c(C#N)c1COC(=O)C1CC(=O)N(c2ccccc2OC)C1 (stereo unspecified)	none
CCSc1nc2ccccc2s1	none
Cc1ccc(-n2c(C)cc(C3=NN=C(N)SC3)c2C)cc1C	none
O=C(Nc1cccc(CCc2nc3ccccc3[nH]2)c1)c1[nH]nc2c1COc1ccccc1-2	none (no result: Sa growth inh, S aureus helic)
Cc1ccc(/C=C2\CCCC3=C2Nc2nnnn2C3c2ccc(C)cc2)cc1 (stereo unspecified)	Sa growth inh 0.7 (no result: HCMV NEC inh)
CC(C)(C)c1ccc(OCCCn2ccnc2)cc1	Sa growth inh 2.3
Cc1cc(Nc2ccccc2C)nc(C)n1	none (no result: Sa growth inh, S aureus helic)
O=C(O)c1cn(C2CC2)c2cc(N3CCN(C(=S)S)CC3)c(F)cc2c1=O	Sa growth inh -0.9
Cc1cc(N2CCOCC2)n2nc(C(F)(F)F)c(-c3ccccc3Cl)c2n1	none (no result: Sa growth inh, S aureus helic)
Cc1cc(C)c2[nH]c(=O)c(CN(Cc3ccco3)C(=S)NCCCN3CCOCC3)cc2c1	none
FC(F)(F)c1cccc(N=C=S)c1	Sa growth inh -1.3
Cc1cc(Nc2cc(F)ccc2C)nc(-n2nc(C)cc2C)n1	Sa growth inh 3.1 (no result: HCMV NEC inh, S aureus helic)
Cn1cc(S(=O)(=O)c2ccccc2)c(=O)c2cc(F)c(N3CCN(c4ccc(F)cc4)CC3)cc21	none (no result: S aureus helic)
CCOC(=O)c1ccc(Nc2nc3nonc3nc2NCc2ccco2)cc1	none
CC(=O)N1CCN(Cc2csc(Nc3ccccc3)n2)CC1	none
C=CC[n+]1ccc(/C=C/c2ccccc2O)c2ccccc21	S aureus helic 42.0 (no result: HCMV NEC inh)
C(=C1\CCCC2=C1Nc1nnnn1C2c1ccccc1)/c1ccccc1 (stereo unspecified)	none (no result: Sa growth inh, S aureus helic)
Cc1cc(C)c(-c2cc(C(F)(F)F)nc(-c3ccccc3)n2)c(=O)[nH]1	none
CNC1CCCN(c2c(F)cc3c(=O)c(C(=O)O)cn(C4CC4)c3c2OC)C1 (stereo unspecified)	none (no result: Sa growth inh, S aureus helic)
CCOC(=O)c1c(-c2c(Cl)cccc2Cl)noc1N	none (no result: S aureus helic)
O=c1nc(SCc2ccccc2)nc2ccccn12	none
Cc1cc(C)c2c(n1)sc1c(=O)n(-c3cccc4cccnc34)nnc12	none
COc1ccc(-c2nsc(NC(=O)C(C)Oc3ccc(Cl)c(C)c3)n2)cc1 (stereo unspecified)	none (no result: S aureus helic)
CCN1CCN(c2cc(C(=O)O)c3cc(NS(=O)(=O)c4cc(C)c(C)cc4C)ccc3n2)CC1	none (no result: Sa growth inh, S aureus helic)
Cc1cc(NC2CCCCC2)nc(-n2nc(C)cc2C)n1	none (no result: Sa growth inh, S aureus helic)
Cc1cc(C)c2c(c1)/C(=N/NC(=O)CCN1CCOCC1)CCC2	none
O=C(Cc1ncc(C(F)(F)F)cc1Cl)NO	none (no result: Sa growth inh, S aureus helic)
O=C(O)c1cn(-c2ccc(F)cc2)c2cc(N3CCNCC3)c(F)cc2c1=O	Sa growth inh -0.9 (no result: S aureus helic)
COC(=O)c1ccc2c(c1)NC(=O)C1CCCN21 (stereo unspecified)	none (no result: Sa growth inh, S aureus helic)
CCC(=O)Nc1nc2ccc(NC(=O)C(C)C)cc2s1	none (no result: Sa growth inh, S aureus helic)
Cc1ccc(C(=O)OCCN2CCCCC2)cc1	none

Source: PubChem (ICCB-Longwood Screening Facility, Harvard Medical School)
